Screening data: PubChem BioAssay, National Center for Advancing Translational Sciences (NCATS)
This is a sample that favours compounds with a hit; in the whole collection about 1.4% have one here.
RE007 growth inh = less growth of the S. pombe RE007 Vpr strain; 0.21% of 360,000 active; Potency, µM (top dose mostly 92.2 µM), hits mostly inhibitors; AID 651644; S. pombe RE007 Vpr strain, BacTiter-Glo ATP luminescence, 24 h; active means well fitted falling curve with a large enough effect; inconclusive means small, poorly fitted or top-dose-only effect; inactive means no such curve, though single readings can be large or run the other way; further: nearly all actives have a fitted effect of over 50% in size
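Fission yeast RE007 carrying one integrated HIV-1 vpr copy, seeded at OD 0.01 in PMG+AL medium with 23 nL pinned compound. Grown 24 h at 30 degrees; viability read by BacTiter-Glo luminescence after 5 min.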
Tb PYK inh = inhibitors of Trypanosoma brucei pyruvate kinase | Q57TT1 | TbPYK enzyme, Kinase-Glo Plus ATP luminescence, 45 min | Potency, µM (highest dose often 76.8 µM), hits mostly inhibitors | 0.12% of 410,000 active | AID 624173; further: nearly all actives have a fitted effect of over 50% in size
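Quantitative HTS: titrated library compounds versus trypanosomal pyruvate kinase in TEA buffer (pH 7.2) containing KCl, MgCl2, BSA and Tween-20. Reactions were initiated with ADP, 130 uM final. Kinase-Glo Plus luminescence was read after 45 min at RT.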
AmpC detergent = blocks E. coli AmpC beta-lactamase in detergent assay; P00811; AmpC hydrolysis of nitrocefin, absorbance 480 nm, 0.01% Triton; Potency, µM (highest dose often 114 µM), usual class: inhibitors; 0.041% of 370,000 active; further: nearly all actives have a fitted effect of over 25% in size
Target sequence (P00811 whole entry, looked up): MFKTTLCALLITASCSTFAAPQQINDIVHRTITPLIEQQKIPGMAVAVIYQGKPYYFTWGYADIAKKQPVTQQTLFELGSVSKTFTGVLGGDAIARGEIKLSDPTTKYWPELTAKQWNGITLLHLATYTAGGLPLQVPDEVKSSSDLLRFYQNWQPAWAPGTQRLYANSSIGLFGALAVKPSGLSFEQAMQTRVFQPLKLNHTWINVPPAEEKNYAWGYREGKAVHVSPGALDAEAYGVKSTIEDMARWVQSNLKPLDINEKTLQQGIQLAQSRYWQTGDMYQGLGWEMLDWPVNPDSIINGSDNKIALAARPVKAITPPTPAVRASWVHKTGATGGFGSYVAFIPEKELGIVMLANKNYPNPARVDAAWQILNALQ
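20 mM phosphate pH 7.0 + 0.01% (detergent screen) or 0.0001% Triton X-100; 5.3 nM AmpC reagent; cpd preinc 15 min RT; nitrocefin (800 uM stock) to start; A480 q20 s × 4 min; Activity was normalised to no-enzyme and no-compound control wells.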
LmPK inh = LmPK (Leishmania mexicana) enzyme inhibition. purified LmPK, Kinase-Glo ATP luminescence, 1 h. Q27686. 0.37% of 290,000 active. AID 1721. Potency, µM (highest dose often 57.5 µM), hits mostly inhibitors
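Screened at intermediate enzyme activity to detect both inhibitors and activators: LmPK at 0.1 nM, with a 0.5 nM enzyme column as activation reference. PEP 0.5 mM, ADP 0.1 mM; ATP detected by luminescence after 1 h.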
AmpC no deterg = inhibitors of E. coli AmpC beta-lactamase without detergent; AmpC nitrocefin hydrolysis, absorbance 480 nm, 0.0001% Triton; 0.52% of 330,000 active; Potency, µM (highest dose often 57.1 µM), actives largely listed as inhibitors; P00811; further: nearly all actives have a fitted effect of over 20% in size
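20 mM phosphate pH 7.0 + 0.01% (detergent screen) or 0.0001% Triton X-100; 5.3 nM AmpC reagent; cpd preinc 15 min RT; nitrocefin (800 uM stock) to start; A480 q20 s × 4 min; Activity was normalised to no-enzyme and no-compound control wells.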
FBPA Giardia inh = blocks Giardia fructose-bisphosphate aldolase activity | Potency, µM (top dose mostly 59.6 µM), most hits filed as inhibitors | purified Giardia FBPA | A8B2U2 | 0.71% of 290,000 active; further: nearly all actives have a fitted effect of over 55% in size
Target sequence (A8B2U2 whole entry, looked up): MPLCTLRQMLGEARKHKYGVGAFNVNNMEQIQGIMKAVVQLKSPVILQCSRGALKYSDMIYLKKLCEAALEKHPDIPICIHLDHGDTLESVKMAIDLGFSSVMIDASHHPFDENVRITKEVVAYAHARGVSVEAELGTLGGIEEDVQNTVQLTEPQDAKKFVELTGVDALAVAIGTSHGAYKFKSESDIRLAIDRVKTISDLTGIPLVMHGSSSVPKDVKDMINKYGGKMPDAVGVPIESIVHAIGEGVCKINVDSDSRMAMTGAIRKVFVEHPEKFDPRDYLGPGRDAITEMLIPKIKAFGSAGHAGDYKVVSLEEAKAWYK
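40 nM FBPA preincubated 10 min at RT with compound (up to 57.5 uM final), then substrate plus GAPDH/TPI/NAD/arsenate coupling and diaphorase/resazurin added. Fluorescence read after 20 min at RT, 525/598 nm.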
Numbers stand for hits; i = inactive; ? = inconclusive; nt = not tested or not shown; ! = repeats disagree; [ ] = dose if it differs, or a comment. Unless noted, the call rests on the fitted dose curve; in most records, active means well fitted curve in the direction sought with a large enough effect; inconclusive means small, poorly fitted or top-dose-only effect, or another doubt; inactive means no such curve, though single readings can be large; an effect the other way counts as inactive or inconclusive.

SMILES	RE007 growth inh	Tb PYK inh	AmpC detergent	LmPK inh	AmpC no deterg	FBPA Giardia inh
COc1cc(/C=C/C(=O)OCC(=O)NC(=O)NC23CC4CC(CC(C4)C2)C3)ccc1OCC#N	i	i	i	i	8.9µM	i
CCCCOc1ccc(C(=O)NCCc2sc3nc(-c4ccc(OC)cc4)nn3c2C)cc1	nt	i	i	nt	nt	nt
S=C(Nc1ccc2nsnc2c1)NC1CCCCC1	i	i	i	i	i	1.8µM
CCOC(=O)COc1cccc2c(=O)n(CC(=O)N3CCCCC3)ccc12	i	i	i	i	i	i
COc1ccc(NC(=S)NC(NC(=O)c2cccc(Cl)c2)C(Cl)(Cl)Cl)c([N+](=O)[O-])c1 (stereo not drawn)	i	i	i	i	i	i
Cc1ccc(C2CC(c3ccco3)n3ncnc3N2)cc1 (stereo not drawn)	i	i	i	i	i	i
S=c1[nH]nc(CCc2ccccc2)n1Cc1ccccc1	i	4µM	i	8.9µM	i	?
Cc1ccc(C(=O)Nc2ccc3c(c2)OCO3)cc1	i	i	?	22µM	i	?
Nc1nc(N2CCCCC2)nc(N(c2ccccc2)c2ccccc2)n1	i	i	?	i	0.631µM	i
CCOc1ccc(NC(=O)c2cnn3c2NC(c2cccc(OC)c2)=CC3c2ccccc2)cc1 (stereo not drawn)	nt	i	i	nt	nt	nt
CCCCC(CC(O)COCCC)c1n[nH]c(=S)n1-c1ccccc1 (stereo not drawn)	i	11µM	i	?	i	i
c1ccc(-c2noc(-c3ccncc3)n2)nc1	?	?	?	13µM	i	i
Cc1ccc2nc(NC(=O)C3CCCN(S(=O)(=O)c4cnc[nH]4)C3)sc2c1 (stereo not drawn)	i	i	?	i	i	i
CCc1ccc(-c2cn3c(n2)sc2cc(C(=O)NCCc4ccc(OC)cc4OC)ccc23)cc1	nt	i	i	nt	nt	nt
Cc1cccc2c1-c1sc(C(=O)N3CCN(c4ccccc4)CC3)cc1CO2	nt	i	i	nt	nt	nt
COc1ccc(CCn2c(C)ccc2C)cc1OC	nt	nt	?	i	i	i
COc1ccccc1C(=O)Oc1c(Sc2ccccc2)c(C)nn1C(C)(C)C	nt	i	i	nt	nt	nt
O=C1c2ccccc2C(=O)N1CCSc1n[nH]c(=S)s1	i	28µM	i	i	i	i
CCC(C)[C@H](NC(=O)NCCCOC(C)C)C(=O)OC (stereo partly drawn)	i	i	i	i	i	i
O=C(CSc1c[nH]c2ccccc12)N1CCCc2ccccc21	i	i	?	i	18µM	i
O=C(OCC(=O)c1cccs1)c1ccccc1	i	i	i	16µM	i	i
CCOc1ccc(C(=O)N2CCC(c3nc4ccccc4o3)CC2)cc1	nt	i	i	nt	nt	nt
C=CCOC(=O)/C(=C/c1cccc2ccccc12)NC(=O)c1ccccc1	i	i	?	i	13µM	i
CC(=O)c1ccc(NC(=S)NC(NC(=O)c2ccco2)C(Cl)(Cl)Cl)cc1 (stereo not drawn)	i	i	i	i	12.6µM	i
CCc1ccc2oc(-c3cccc(N)c3)nc2c1	10µM	i	i	?	i	i
SMILES	RE007 growth inh	Tb PYK inh	AmpC detergent	LmPK inh	AmpC no deterg	FBPA Giardia inh
CC(=O)c1sc(NC(=O)c2cccnc2Cl)nc1C	i	i	i	i	i	i
CC(=O)Cn1cnc2c(sc3nc(C)cc(C)c32)c1=O	i	i	i	i	i	i
Cc1ccc2c(c1)[C@]13CCCC[C@@H]1[C@@H](C2)N(C)CC3	nt	i	nt	nt	nt	nt
CCn1c(C(=O)N2CCCC(C(=O)NCCCc3ccccc3)C2)cc2sccc21 (stereo not drawn)	i	i	i	i	i	i
O=C(Nc1cccc(-c2ccc(N3CCOCC3)nn2)c1)c1ccc([N+](=O)[O-])cc1	i	i	i	nt	32µM	nt
O=S(=O)(Oc1ccccc1/C=N/n1cnnc1)c1ccccc1	i	i	i	i	i	19.9µM
c1ccc(-c2cn3c(n2)-c2ccccc2C3)cc1	?	?	i	5.6µM	i	i
Cc1ccc(S(=O)(=O)c2nnn3c2nc(N2CCC(C)CC2)c2cc(Cl)ccc23)cc1C	nt	i	i	nt	nt	nt
CN(Cc1ccccc1)C(=O)CCS(=O)(=O)c1ccc2c(c1)n(C)c(=O)c(=O)n2C	i	i	?	i	0.5µM	i
FC(F)(F)c1cccc(N2CCN(C(=S)NC3CCCC3)CC2)c1	i	i	i	i	0.25µM	i
CC1OC(CC(=O)O)CC2=C1C(=O)c1c(O)cccc1C2=O (stereo not drawn)	1.6µM	?	nt	nt	nt	nt
COc1ccccc1C(=O)NCCC(=O)Nc1nc2ccccc2[nH]1	i	i	i	nt	i	nt
COC(=O)CCC(=O)OC1(C)C(=O)C2=CN(CCCCO)C(c3ccc(OC)cc3)=CC2=C(Br)C1=O (stereo not drawn)	nt	nt	i	i	i	5µM
Cc1cc(C)cc(NS(=O)(=O)c2ccc3[nH]cc(C(=O)NCc4ccco4)c(=O)c3c2)c1	i	i	i	i	16µM	i
Cc1ccsc1/C=N\NC(=O)c1n[nH]c2c1CCC2	i	i	i	10µM	i	i
CC1CCC(NC(=O)C2(C)Cc3ccccc3C(=O)N2Cc2ccccc2Cl)CC1 (stereo not drawn)	nt	i	i	nt	nt	nt
COc1ccc(OCc2cccc(C(=O)O)c2)cc1	i	i	i	16µM	i	i
Cc1cc(C)c(NC(=O)CCCn2c(C)c3cnn(-c4ccccc4)c(=O)c3c2C)c(C)c1	nt	i	i	nt	nt	nt
O=C(Nc1nc(-c2ccco2)c(-c2ccco2)s1)C1CCC1	i	i	?	i	31.6µM	i
CCOCCc1nn2c(=O)cc(COC(=O)c3ccccc3NC(=O)C3CCCCC3)nc2s1	nt	i	i	nt	nt	nt
CCOc1ccc(C(=O)NC(=S)NC2CCCC2)cc1[N+](=O)[O-]	i	i	?	i	10µM	i
COCC1=C(C(=O)OC(C)OC(=O)OC(C)C)N2C(=O)C(NC(=O)/C(=N\OC)c3csc(N)n3)C2SC1 (stereo not drawn)	nt	i	nt	nt	nt	nt
O=C1OC2(c3ccccc31)c1cc(I)c(O)c(I)c1Oc1c2cc(I)c(O)c1I	nt	?	50µM	nt	25µM	16µM
O=C(NN=C1CCCCCC1)c1cc2ccccc2cc1O	i	i	i	i	i	i
Cc1ccc(NS(=O)(=O)c2ccc(C(=O)N3CCCC(C(F)(F)F)C3)cc2)cc1 (stereo not drawn)	i	i	?	nt	35.5µM	nt
COc1cc(C(=O)NCC(c2ccc3c(c2)OCO3)N2CCOCC2)cc(OC)c1OC (stereo not drawn)	nt	i	i	nt	nt	nt
CCSc1nnc(NC(=O)C2CCCN(S(=O)(=O)c3cnc[nH]3)C2)s1 (stereo not drawn)	i	i	i	i	45µM	i
O=C(Nc1nc(-c2ccccc2)cs1)Nc1ccc(F)cc1F	i	i	i	i	20µM	i
